From article PMC5540273 (PLoS ONE, 2017)

Tests used:
Settings in all cases: concentration: 1 μM, replicates: in singlicate; n = 1
CDK8 = system: CDK8
CDK9 = system: CDK9
CDKL1 = system: CDKL1
CDKL2 = system: CDKL2
CDKL3 = system: CDKL3
CDKL5 = system: CDKL5
CHEK1 = system: CHEK1
CHEK2 = system: CHEK2
CIT = system: CIT
CLK1 = system: CLK1
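Note: KINOMEscan kinase panel screen.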

Compound	%Inh (CDK8) [%]	%Inh (CDK9) [%]	%Inh (CDKL1) [%]	%Inh (CDKL2) [%]	%Inh (CDKL3) [%]	%Inh (CDKL5) [%]	%Inh (CHEK1) [%]	%Inh (CHEK2) [%]	%Inh (CIT) [%]	%Inh (CLK1) [%]
Cc1ccc(O)cc1Nc1ccnc2ccc(C(C)(C)C)cc12 [GW856805]	0	12	24	0	17	10	9	3	25	0
COc1ccc(C)c(Nc2ccnc(Nc3ccc(-c4cnc[nH]4)cc3)n2)c1.Cl [GW784041]	35	0	44	0	0	1	0	0	0	18
Nc1ncc(-c2cn[nH]c2)c2scc(-c3ccc4c(c3)CCN4C(=O)Cc3ccccc3)c12 [GSK2593067]	37	0	0	28	0	0	0	0	0	40
COc1cc(Nc2ccnc3cc(-c4ccncc4)ccc23)cc(OC)c1OC.Cl [GW494610]	43	0	100	8	11	0	0	0	41	9
Cn1cc(-c2cnc(N)c3c(-c4ccc5c(c4)CCN5C(=O)Cc4ccccc4)csc23)cn1 [GSK2593074]	19	0	9	0	4	0	9	0	0	15
c1ccc(Oc2ccc(Nc3ccnc4cc(-c5ccc(CN6CCCCC6)o5)ccc34)cc2)nc1 [GW567143]	14	0	0	12	0	19	0	74	6	1
COc1cc(Nc2nccc(N3CCC(NC(=O)Nc4ccc5c(c4)OCO5)C3)n2)cc(OC)c1OC (stereo not drawn) [GSK1379766]	46	0	0	41	0	0	0	4	0	25
CCn1cnc2c(NCc3ccccc3)ncnc21 [SKF-96418]	40	20	13	10	12	0	0	0	16	0
O=C(Nc1n[nH]c2nc(-c3ccccc3O)ccc12)C1CC1 [SB-711880]	0	0	42	98.5	17	0	3	0	0	66
CN(C)c1ncnc2nc[nH]c12 [SKF-31736]	35	0	23	4	0	19	0	0	12	8
Cc1ccc(NC(=O)c2ccc(Cl)c(Cl)c2)cc1-c1ccc(C(=O)Nc2ccncc2)cc1 [GSK1398460]	0	2	1	13	0	4	22	0	97.6	39
O=C(Nc1n[nH]c2cc(-c3cccs3)ccc12)C1CC1 [SB-731284]	15	3	50	98.1	0	14	0	0	24	0
COC(=O)Nc1nc2ccc(Oc3ccc(NC(=O)Nc4cc(C(F)(F)F)ccc4F)cc3)cc2[nH]1.Cl [GW654607]	84	0	21	96.7	100	0	0	16	87	52
CN(c1ccc2c(c1)nc(NCc1ccccc1)n2C)c1ccnc(Nc2ccc(CS(C)(=O)=O)cc2)n1.Cl [GW811603]	79	15	20	0	16	9	0	0	55	31
Cl.Cl.NCC(NC(=O)c1cc(-c2cccnc2)c(-c2ccnc3[nH]ccc23)s1)c1ccccc1 (stereo not drawn) [GSK1323434]	43	1	66	23	0	0	0	55	100	71
CC(C)NCC(Cc1ccccc1)NC(=O)c1cc(Br)c(-c2ccnc3[nH]ccc23)s1.Cl.Cl (stereo not drawn) [GSK1383281]	34	0	17	11	0	0	0	39	53	40
Cl.N#CCc1ccc(Nc2nccc(Nc3ccc(Oc4ccccc4)cc3)n2)cc1 [GW639905]	0	0	3	55	0	0	38	0	41	23
COc1cccc(CC(=O)N2CCc3cc(-c4cn(C)c5ncnc(N)c45)ccc32)c1 [GSK2608899]	96.6	12	1	4	0	0	0	0	5	29
COc1ccc(NC(=O)c2ccoc2)cc1-c1ccc(C(=O)NCC2CC2)cc1 [GW810437]	38	16	11	0	2	6	0	0	0	0
CC(C)c1nc(-c2ccc(F)c(NS(=O)(=O)c3c(F)cccc3F)c2)c(-c2ccnc(Nc3ccc(N4CCOCC4)nc3)n2)s1 [GSK1804250]	28	1	22	99.3	0	88	0	49	81	7
Cn1cc(-c2ccc3c(c2)CCN3C(=O)Cc2cc(F)cc(F)c2F)c2c(N)ncnc21 [GSK2634140]	88	3	8	29	0	3	9	0	36	16
CCn1c(-c2nonc2N)nc2c(-c3ccccc3)ncc(OCCCN)c21.O=C(O)C(F)(F)F.O=C(O)C(F)(F)F [GSK260205]	1	0	7	31	0	0	0	0	98.9	14
Fc1cc(Cl)ccc1Nc1ccnc2cc(-c3ccc(CN4CCSCC4)o3)ccc12 [GW560106]	53	0	100	8	0	0	0	79	29	8
O=C(O)C(F)(F)F.O=c1[nH]ccc2nc(N[C@@H]3CCNC3)nc(Nc3ccc4c(c3)S(=O)(=O)CC4)c12 [GSK2181306]	0	30	40	44	0	0	98.3	82	84	74
COc1cc(Nc2nccc(N3CCC(NS(=O)(=O)c4ccc(NC(C)=O)cc4)CC3)n2)cc(OC)c1OC [GSK1379825]	31	0	19	24	0	0	0	0	17	2
O=C1NC(=O)C(c2ccccc2Cl)=C1Nc1cccc(Cl)c1 [SB-342409]	0	0	16	11	0	0	7	0	7	54
N#Cc1cnc2cc(-c3cnc(CNCCN4CCOCC4)s3)ccc2c1Nc1ccc(Oc2ccccc2)cc1 [GW664114]	10	0	0	61	0	29	0	82	22	40
O=C(O)C(F)(F)F.O=c1[nH]ccc2nc(N[C@@H]3CCNC3)nc(Nc3cc(Cl)cc(Cl)c3)c12 [GSK2188764]	0	34	37	24	0	0	100	85	67	82
CN(c1ccc(NC(=O)N2CCN(CCCN3CCOCC3)CC2)cc1)c1ccnc(Nc2ccc(CS(C)(=O)=O)cc2)n1.Cl [GW830899]	44	0	100	9	0	0	0	0	16	7
CN1CCN(Cc2ccc(NC(=O)Nc3ccc(N(C)c4ccnc(Nc5ccc(CS(C)(=O)=O)cc5)n4)cc3)cc2)CC1.Cl [GW827654]	60	50	71	99.8	99.6	0	0	78	23	42
